Reference: PubChem BioAssay (NCI)
The panel holds about 79,000 compounds, 15% with a hit somewhere; the sample as a whole holds those more often. Active and inactive are the calls of the source. No stated cut-off is given here; in the data, active means growth inhibition above about 70%; inactive means the rest.

Assays:
[1] = NCI Yeast Anticancer Drug Screen. Data for the rad50 strain (AID 155);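 further: 0% = growth of vehicle-only cultures of the same strain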; details: S. cerevisiae rad50 strain growth inhibition; at 50.0 µM; active compounds read high
Summary of the method: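 Yeast carrying a defined DNA repair defect were exposed to test compounds, and growth was compared with vehicle-treated controls to give percent inhibition.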

[2] = NCI Yeast Anticancer Drug Screen. Data for the mec2-1 strain (AID 157); details: S. cerevisiae mec2-1 strain, at 50.0 µM, active compounds read high
Summary of the method: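 Strain: mec2-1 (DNA repair/cell cycle alteration). Compound exposure, then growth measured; inhibition expressed relative to vehicle.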

[3] = NCI Yeast Anticancer Drug Screen. Data for the sgs1 mgt1 strain (AID 161);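 further: 0% = growth of cultures given vehicle only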; details: S. cerevisiae sgs1 mgt1 strain, at 50.0 µM, active compounds read high
Summary of the method: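 Inhibition of yeast growth, normalised to vehicle-treated controls, is reported for a strain bearing genetic alterations in DNA damage repair.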

[4] = NCI Yeast Anticancer Drug Screen. Data for the cln2 rad14 strain (AID 165);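 further: 0% = growth equal to vehicle treated cultures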; details: S. cerevisiae cln2 rad14 strain, at 50.0 µM, active compounds read high
Summary of the method: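 Compounds are applied to the cln2 rad14 yeast strain, and growth is then compared with that of vehicle-treated cultures to give inhibition.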

[5] = NCI Yeast Anticancer Drug Screen. Data for the bub3 strain (AID 167); details: S. cerevisiae bub3 mutant strain, at 50.0 µM, active compounds read high
Summary of the method: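 Compounds were applied to a genetically altered yeast strain carrying a cell-cycle control defect. Growth inhibition was scored against vehicle-treated controls.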

[6] = NCI Yeast Anticancer Drug Screen. Data for the mlh1 rad18 strain (AID 175); details: S. cerevisiae mlh1 rad18 strain growth inhibition; at 50.0 µM; active compounds read high
Summary of the method: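 Read-out is yeast growth inhibition, calculated against vehicle-only controls. The compound was applied to a strain engineered with DNA damage repair alterations.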

Measured: growth inhibition

CC1=Nc2ccccc2NC(C)(C)C1
inactive: [1] 30.1% | [2] 23.4% | [3] 29.5% | [4] 13.9% | [5] 15.2% | [6] 20.4%

C=C(c1ccccc1)C1(O)CCCCC1N(C)C (stereo not drawn)
inactive: [1] -24.4% | [2] -13.8% | [3] 0.7% | [4] -12.3% | [5] 10.9% | [6] 12.4%

Cc1ccccc1NC(=O)NNc1ccccc1
inactive: [1] 17% | [2] -0.65% | [3] 7.35% | [4] 10.7% | [5] -2.9% | [6] 3.85%

COc1ccccc1NC(=O)OCc1ccco1
inactive: [1] 2.55% | [2] -6.9% | [3] 28.6% | [4] -65.2% | [5] 3.35% | [6] 6.85%

COc1cccc(NC(=O)c2cccc(C(=O)Nc3cccc(OC)c3)c2)c1
inactive: [1] 7% | [2] 5.55% | [3] 4.15% | [4] -32.8% | [5] -2.6% | [6] 35%

CC(=O)OC1CC2C(C)(CCC3C2(C)CCC2(C)C4CC(C)(C)CCC4(C)CCC32C)C1C (stereo not drawn)
inactive: [1] -28.2% | [2] -18.3% | [3] -7.5% | [4] 2.75% | [5] -3.2% | [6] 3.2%

Cc1cc2c(cc1Cl)SC(NNC(=O)c1ccncc1)=NS2(=O)=O
inactive: [1] -42.5% | [2] -39.8% | [3] -45.9% | [4] -32.4% | [5] -63.4% | [6] -9.4%

CSCCCN(CCCSC)CCCSC
inactive: [1] -12.6% | [2] -12.9% | [3] -0.3% | [4] 5.5% | [5] 4.5% | [6] -26.6%

Nc1nc(N)c2nc(-c3ccc(O)cc3)c(-c3ccc(O)cc3)nc2n1
inactive: [1] -15.5% | [2] -4% | [3] 0.15% | [4] 50.6% | [5] 7.9% | [6] -13.6%

CCc1ccc(CC)c(OC)c1
inactive: [1] 16.6% | [2] -1.8% | [3] 0.4% | [4] -27.2% | [5] -11.1% | [6] 18.7%

COc1ccc(C2(C)C=C(C)C=C(C)C2=O)cc1 (stereo not drawn)
inactive: [1] -5.1% | [2] 2.9% | [3] -12.2% | [4] -15.9% | [5] -9.65% | [6] 7.75%

O=C(O)c1sccc1Cc1ccsc1
inactive: [1] -6.85% | [2] -10.8% | [3] -8.65% | [4] -27.6% | [5] -25.9% | [6] 5%

Cc1cc2c(c(S(=O)(=O)c3ccccc3[N+](=O)[O-])c1)NCCC2
inactive: [1] 2.95% | [2] -36% | [3] 3.3% | [4] -23.4% | [5] 14.8% | [6] -15.8%

COC(=O)C1=C(C(=O)OC)SC(=C2c3ccsc3-c3sccc32)S1
inactive: [1] -31.3% | [2] -6.2% | [3] -7.45% | [4] 19% | [5] 1.3% | [6] -4.5%

O=C1CNC(=O)N1CCCl
inactive: [1] 19.7% | [2] -4.7% | [3] -7.65% | [4] 6.3% | [5] 6.15% | [6] -6.7%

NC(=S)N/N=C\c1nccc2ccsc12
inactive: [1] 10.4% | [2] -5.7% | [3] -9.35% | [4] -29.9% | [5] -0.05% | [6] 2.7%

Oc1ccccc1-c1cc(-c2ccccc2)nc(NCCCCCCNc2nc(-c3ccccc3)cc(-c3ccccc3O)n2)n1
inactive: [1] 9.85% | [2] 3.9% | [3] -12.1% | [4] -24.2% | [5] -6.4% | [6] 11.2%

N#C/C(=C/NC(=S)Nc1ccc(S(N)(=O)=O)cc1)C(N)=O
inactive: [1] -44.8% | [2] -89% | [3] -26.4% | [4] -10.8% | [5] -20.4% | [6] -24.1%

Cc1ccc(CCCC(N)=O)cc1
inactive: [1] 32.1% | [2] -0.15% | [3] 8.85% | [4] 4.1% | [5] -2.15% | [6] 2.55%

CCOC(=O)/C=C/SCCC(=O)OC
inactive: [1] 37.3% | [2] 21.9% | [3] 7.9% | [4] 12.4% | [5] 15% | [6] 40.8%

Cc1c(C)c(CO)c(C)c(C)c1CO
inactive: [1] -15.8% | [2] -19.4% | [3] 15.8% | [4] 4.9% | [5] 12.1% | [6] -2.1%

COc1ccc(OC)c2c1CCCC2
inactive: [1] -8.4% | [2] -5.95% | [3] -1.65% | [4] -7.35% | [5] 0.95% | [6] 7.1%

CCCCCCCCCCCCCCCCS(=O)(=O)N/N=C(/c1ccccc1Cl)N1CCOCC1
inactive: [1] -10.6% | [2] -35.4% | [3] -7.1% | [4] 16.4% | [5] -22.6% | [6] -6.75%

O=c1[nH]c2ccccc2nc1/C=C\NC(=S)Nc1cc(Cl)ccc1Cl
inactive: [1] -45.5% | [2] -32.1% | [3] -44.1% | [4] -14.8% | [5] -30.6% | [6] -40.1%

O=C1CCC(C(=O)Nc2ccc(Cl)cc2Cl)N1 (stereo not drawn)
inactive: [1] -0.15% | [2] 3.3% | [3] 7.2% | [4] 42.4% | [5] 3.45% | [6] 8.75%

CCCCOc1n[nH]c(=O)c2ccccc12
inactive: [1] -2.4% | [2] -13% | [3] -3.65% | [4] -25.4% | [5] -7.9% | [6] 8.6%

CCOC(=O)c1c[nH]c2ccc(-c3ccccc3)cc2c1=O
inactive: [1] 4.65% | [2] 39.8% | [3] 4.6% | [4] 20.4% | [5] 40.7% | [6] 24.9%

COc1ccc(NC2C(=O)C3(C)CCC2C3(C)C)cc1 (stereo not drawn)
inactive: [1] -17.2% | [2] -10.9% | [3] -8.25% | [4] -49.3% | [5] 12.2% | [6] -41.1%

O=C(O)/C(=C/c1ccccc1)c1ccccc1
inactive: [1] -9.3% | [2] -45% | [3] -30.3% | [4] -23.1% | [5] -33.5% | [6] 26.8%

O=S1(=O)CCC(N(N=C2CCCCC2)c2ccccc2)C1 (stereo not drawn)
active: [1] 96.5% | [2] 98.3% | [3] 98.5% | [4] 96.8% | [5] 98.4% | [6] 98%

O=C(/C=C/c1ccccc1)NC1C=Nc2ccc(Cl)cc2NC1=O (stereo not drawn)
inactive: [1] 39% | [2] 53.7% | [3] 38.5% | [4] 23% | [5] 28.2% | [6] 26.2%

O=[N+]([O-])c1ccc(CCO)cc1
inactive: [1] -4.15% | [2] -26.1% | [3] -6.85% | [4] -15.4% | [5] -10.5% | [6] -4.6%

CCCCC(CC)OC(=O)c1cccc(C)c1 (stereo not drawn)
inactive: [1] 9.15% | [2] 2.25% | [3] 17.8% | [4] -7.4% | [5] -0.05% | [6] 7.1%

CC(=O)OC(C)N(C(C)=O)c1ncc([N+](=O)[O-])s1 (stereo not drawn)
inactive: [1] -21.8% | [2] 2.4% | [3] -2.95% | [4] -14.3% | [5] 46.5% | [6] 4.55%

CCOC(=O)C1=C(C)N(NC(=O)OC)C2(N)N(NC(=O)OC)C(C)=C(C(=O)OCC)C12C#N (stereo not drawn)
inactive: [1] -13.3% | [2] -3.2% | [3] -7.45% | [4] -5.7% | [5] 2.5% | [6] -18.4%

c1ccc2c(c1)NC1C3(CCC4CCCCC241)SCCS3 (stereo not drawn)
inactive: [1] 9.45% | [2] 2.3% | [3] 6.8% | [4] 8.8% | [5] -2.1% | [6] -1.15%

Cc1ccc2c(c1)N=C(Nc1ccccc1)N=S2(C)=O (stereo not drawn)
inactive: [1] 2.95% | [2] -18.7% | [3] 0.45% | [4] -11.7% | [5] -7.55% | [6] -41.5%

CC(=O)OCc1ccc(Cl)cc1Cl
inactive: [1] 3.65% | [2] -2.9% | [3] 7.25% | [4] 7.4% | [5] -33.4% | [6] -12.2%
